Hits are enriched below; roughly 15% of the tested compounds scored in any of these assays.
DT40 TDP1 no CPT: qHTS for Inhibitors of human tyrosyl-DNA phosphodiesterase 1 (TDP1): qHTS in cells in absence of CPT; Potency, µM (doses to about 46.2 µM), most hits filed as inhibitors; 15% of 420,000 active; DT40 Tdp1-/- hTDP1 cells, no CPT, ATP luminescence, 48 h; further: nearly all actives have a fitted effect of over 55% in size
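Readout: luminescence from CellTiter-Glo after 30 min in the dark at RT. Cells: DT40 Tdp1-/- with stable hTDP1, 400/well. Exposure: compounds alone, ≥48 hr, 37 °C.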
ELG1 repair inh: qHTS screen for small molecules that inhibit ELG1-dependent DNA repair in human embryonic kidney (HEK293T) cells expressing luciferase-tagged ELG1; 2.3% of 330,000 active; Potency, µM (doses to about 46.1 µM), usual class: inhibitors; HEK293T ELG1-luciferase reporter, luminescence, 16 h; DNA damage induced by 5-fluorouridine; AID 504467, 2011; further: nearly all actives have a fitted effect of over 55% in size
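Cells (2,000 per well) received 5-fluorouridine plus test compound or DMSO and were incubated 16 hr at 37 °C, 5% CO2. Luciferase activity was read by luminescence 30 min after ONE-Glo addition; signal suppression marked inhibition of damage-induced ELG1 function.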
DT40 TDP1 CPT: qHTS for Inhibitors of human tyrosyl-DNA phosphodiesterase 1 (TDP1): qHTS in cells in presence of CPT. chicken DT40 Tdp1-/-;hTDP1 cells + 20 nM CPT, ATP luminescence, 48 h. Potency, µM (series often up to 46.2 µM), hits mostly inhibitors. 12% of 420,000 active. AID 686979, 2013; further: nearly all actives have a fitted effect of over 55% in size
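Chicken DT40 Tdp1-/- cells complemented with human TDP1, 400 cells/well, exposed to compounds plus 20 nM camptothecin for at least 48 h at 37 C; viability read as ATP content by CellTiter-Glo luminescence.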
RORg inh: qHTS for inhibitors of ROR gamma transcriptional activity. Nuclear receptor ROR-gamma (Mus musculus), P51450. Drosophila S2 Gal4-RORgamma UAS-luciferase reporter, 20 h. Potency, µM (series often up to 53.6 µM), actives largely listed as inhibitors. 5.4% of 310,000 active; further: nearly all actives have a fitted effect of over 60% in size
Target sequence (P51450 whole entry, looked up, the tested form may be a part): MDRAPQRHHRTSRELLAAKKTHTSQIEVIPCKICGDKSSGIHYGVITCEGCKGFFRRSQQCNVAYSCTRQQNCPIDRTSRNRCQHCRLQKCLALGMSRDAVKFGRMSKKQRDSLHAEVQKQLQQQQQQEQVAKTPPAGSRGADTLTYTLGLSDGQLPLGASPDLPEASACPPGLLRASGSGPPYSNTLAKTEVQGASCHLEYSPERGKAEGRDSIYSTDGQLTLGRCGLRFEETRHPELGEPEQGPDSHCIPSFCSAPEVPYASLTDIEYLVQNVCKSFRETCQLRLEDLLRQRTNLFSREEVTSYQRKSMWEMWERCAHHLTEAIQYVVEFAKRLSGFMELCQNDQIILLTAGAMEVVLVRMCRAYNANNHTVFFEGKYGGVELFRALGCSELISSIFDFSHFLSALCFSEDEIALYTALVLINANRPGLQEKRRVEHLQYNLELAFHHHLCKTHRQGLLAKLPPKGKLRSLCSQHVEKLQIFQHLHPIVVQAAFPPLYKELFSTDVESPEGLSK
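Using a luciferase readout, inhibitors were identified by reduced reporter activity in Drosophila cells coexpressing a copper-inducible Gal4–ROR gamma fusion and UAS-driven Photinus luciferase, incubated 20 hr after 700 uM copper sulfate.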
VP16 counter: VP16 counterscreen qHTS for inhibitors of ROR gamma transcriptional activity | Drosophila S2 Gal4-VP16 UAS-luciferase, luminescence, 20 h | Potency, µM (doses to about 53.6 µM), hits mostly inhibitors | 3.5% of 310,000 active | AID 2546, 2010;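 further: Gal4-VP16 expression switched on by copper sulfate through the metallothionein promoter; nearly all actives have a fitted effect of over 50% in size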
12-LOX inh: Primary qHTS assay for inhibitors of human arachidonate 12S-lipoxygenase (ALOX12): Round 2; Polyunsaturated fatty acid lipoxygenase ALOX12 (Homo sapiens), P18054; 1.1% of 580,000 active; AID 1671190, 2021; Potency, µM (doses to about 108 µM), most hits filed as inhibitors; purified 12hLO, xylenol orange hydroperoxide absorbance
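Hydroperoxide product was detected by ferrous iron/xylenol orange as the 573 to 405 nm absorbance ratio. Arachidonic acid at 40 uM (final) was turned over for 30 min at room temperature by 150 nM human 12hLO, pH 7.0 Hepes buffer, after 15 min compound preincubation.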
Large screens that a line does not name were inactive. The call rests on the fitted dose curve; in most records, active means well fitted curve in the direction sought with a large enough effect; inconclusive means small, poorly fitted or top-dose-only effect, or another doubt; inactive means no such curve, though single readings can be large; an effect the other way counts as inactive or inconclusive.

Cn1cc(CNCC2(COc3ccc(C(F)(F)F)cn3)C[C@@H](O)[C@@H](O)C2)cn1 (some centres undefined)	12-LOX inh 18µM (no result: DT40 TDP1 no CPT, ELG1 repair inh, DT40 TDP1 CPT, RORg inh, VP16 counter)
COCC(=O)N(C1CCOCC1)C1CCN(S(=O)(=O)c2ccccc2F)CC1	none (no result: DT40 TDP1 no CPT, ELG1 repair inh, DT40 TDP1 CPT, RORg inh, VP16 counter)
CC(C(=O)c1ccc(Br)cc1)[n+]1cccc(NC(=O)c2ccccc2)c1 (centres undefined)	DT40 TDP1 no CPT inconclusive, DT40 TDP1 CPT inconclusive
CCOc1ccc(NC(=O)C(=O)NCCN2CCN(S(=O)(=O)c3ccc(C)cc3)CC2)cc1	DT40 TDP1 no CPT 9.2µM, ELG1 repair inh inconclusive, DT40 TDP1 CPT inconclusive
N#Cc1ccc(S(=O)(=O)N2CCCC(CO)CCNC(=O)CC2)cc1 (centres undefined)	none (no result: DT40 TDP1 no CPT, ELG1 repair inh, DT40 TDP1 CPT, RORg inh, VP16 counter)
Cc1ccc(NC(=O)C(=O)NCC(c2cccnc2)N2CCN(Cc3ccccc3)CC2)cc1Cl (centres undefined)	DT40 TDP1 no CPT 7.3µM, DT40 TDP1 CPT 10µM (no result: ELG1 repair inh, RORg inh, VP16 counter)
COc1ccc(-c2nc3scc(CCNS(=O)(=O)c4ccc5c(c4)OCCO5)n3n2)cc1OC	DT40 TDP1 no CPT 20.6µM, DT40 TDP1 CPT inconclusive, 12-LOX inh inconclusive (no result: ELG1 repair inh, RORg inh, VP16 counter)
COc1nc(-c2cccc([N+](=O)[O-])c2)nc2ccccc12	none
O=C(/C=C/c1ccccc1O)c1ccc(Br)cc1	none (no result: DT40 TDP1 no CPT, ELG1 repair inh, DT40 TDP1 CPT, RORg inh, VP16 counter)
C=CCN(c1ccc(C(=O)Nc2ccc(NC(C)=O)cc2)cc1)S(C)(=O)=O	DT40 TDP1 no CPT 23µM, DT40 TDP1 CPT inconclusive
Cc1ccc(C(NC(=O)Cc2n[nH]c(=O)c3ccccc23)C2CC2)cc1 (centres undefined)	none (no result: DT40 TDP1 no CPT, ELG1 repair inh, DT40 TDP1 CPT, RORg inh, VP16 counter)
CC1CCCC(NC(=O)C2CC(=O)N(Cc3ccccc3)C2)C1C (centres undefined)	ELG1 repair inh inconclusive
CCN(c1ccccc1)S(=O)(=O)c1ccc2[nH]cc(C(=O)NCCOC)c(=O)c2c1	DT40 TDP1 no CPT inconclusive, ELG1 repair inh inconclusive, DT40 TDP1 CPT inconclusive
COc1cccc(-c2cn3c(n2)sc2cc(C(=O)NCCCc4ccccc4)ccc23)c1	DT40 TDP1 no CPT 4.6µM, DT40 TDP1 CPT 6.5µM (no result: ELG1 repair inh, RORg inh, VP16 counter)
O=C(NC[C@H]1OC[C@@H](NCc2ccccc2O)[C@@H]1O)Nc1ccccc1	none (no result: DT40 TDP1 no CPT, ELG1 repair inh, DT40 TDP1 CPT, RORg inh, VP16 counter)
Cn1nnnc1SCCCNCc1ccccc1OCc1ccccc1Cl	DT40 TDP1 no CPT 4.6µM, DT40 TDP1 CPT 5.2µM (no result: ELG1 repair inh, RORg inh, VP16 counter)
Cn1nnnc1SCCCNCc1cccc(OCc2ccccc2F)c1	DT40 TDP1 no CPT inconclusive, DT40 TDP1 CPT inconclusive (no result: ELG1 repair inh, RORg inh, VP16 counter)
O=C(COC(=O)c1ccccc1O)NCC1COc2ccccc2O1 (centres undefined)	DT40 TDP1 no CPT inconclusive (no result: RORg inh, VP16 counter)
CC1CCCCC1NC(=O)C1CC(=O)N(Cc2ccccc2)C1 (centres undefined)	DT40 TDP1 no CPT 12µM, DT40 TDP1 CPT 13µM (no result: 12-LOX inh)
COc1ccccc1-c1nnc(C2CCN(C(=O)c3cccc(Cl)c3)CC2)o1	DT40 TDP1 no CPT 16µM, DT40 TDP1 CPT inconclusive (no result: ELG1 repair inh, RORg inh, VP16 counter)
O=C(NCCN1CCOCC1)C1CCC(=O)N(CCCc2ccccc2)C1 (centres undefined)	none (no result: DT40 TDP1 no CPT, ELG1 repair inh, DT40 TDP1 CPT, RORg inh, VP16 counter)
COc1cc(NS(=O)(=O)c2ccc(NC(=S)NC(=O)c3ccc(F)c(F)c3)cc2)nc(OC)n1	12-LOX inh 12.6µM
COc1cccc(Nc2nc(N)nc(CCl)n2)c1	DT40 TDP1 no CPT inconclusive, ELG1 repair inh inconclusive, DT40 TDP1 CPT 13µM
O=C(CCCN1C(=O)/C(=C/c2ccccc2)SC1=S)Nc1ccccc1O	DT40 TDP1 no CPT inconclusive, DT40 TDP1 CPT inconclusive, RORg inh 4.5µM, VP16 counter inconclusive
COc1ccc(F)cc1C(=O)C1CCCN(Cc2cn(C)c3ccccc23)C1 (centres undefined)	DT40 TDP1 no CPT 13µM, DT40 TDP1 CPT 14.6µM
COc1ccc(O)c(/C=N/NC(=O)c2ccc(OCc3cccc(Br)c3)cc2)c1	DT40 TDP1 no CPT 5.8µM, ELG1 repair inh 3.7µM, DT40 TDP1 CPT 4.6µM, RORg inh 5µM, VP16 counter 4.5µM
CNC(=O)c1ccc(Cl)c(NC(=O)NC(C)C(C)C)c1 (centres undefined)	none (no result: DT40 TDP1 no CPT, ELG1 repair inh, DT40 TDP1 CPT, RORg inh, VP16 counter)
Cc1cccc(CC(=O)NC(Cc2ccccc2)C(=O)NCc2cc(=O)n(C)c(=O)n2C)c1 (centres undefined)	none (no result: DT40 TDP1 no CPT, ELG1 repair inh, DT40 TDP1 CPT, RORg inh, VP16 counter)
COc1cc(CCc2ccccc2)c(C(=O)O)c(O)c1C/C=C(/C)CCC=C(C)C	DT40 TDP1 no CPT 16µM, ELG1 repair inh inconclusive, DT40 TDP1 CPT inconclusive, 12-LOX inh inconclusive (no result: RORg inh, VP16 counter)
Cc1nc2sc3c(c2c(=O)n1NC(=O)CCBr)CCCC3	DT40 TDP1 no CPT 18.4µM, DT40 TDP1 CPT 18.4µM
O=C1NC[C@@H](CCCCN2C[C@H](Cc3ccc(O)cc3)N(CC3CCCCC3)C(=O)C2=O)N(Cc2ccccc2)C1=O	none (no result: ELG1 repair inh, RORg inh, VP16 counter)
Cc1cc(C)c(Cn2c(C(O)c3ccccc3)nc3ccccc32)c(C)c1 (centres undefined)	DT40 TDP1 no CPT 9.2µM, DT40 TDP1 CPT 18µM (no result: ELG1 repair inh, RORg inh, VP16 counter)
CC[C@]12c3[nH]c4ccccc4c3CCN1C(=O)C(CC(=O)NCCCn1ccnc1)C[C@@H]2C(=O)N1CCN(C(=O)c2ccco2)CC1 (some centres undefined)	none (no result: RORg inh, VP16 counter)
CN(C)CCOc1ccc(-c2c(-c3ccccc3)sc3ccccc23)cc1	DT40 TDP1 no CPT 6.5µM, ELG1 repair inh inconclusive, DT40 TDP1 CPT 10µM (no result: RORg inh, VP16 counter)
